Most compounds without a hit are left out; they make up all but 2.8% or so of the library.
GLP1R cytotox: cytotoxicity counter-screen for GLP-1 receptor inverse agonists | HEK293 cAMP-luciferase reporter cells, luminescence, 24 h | Potency, µM (top dose mostly 38.3 µM), for the others: top-dose activity change, negative = inhibition, actives largely listed as inhibitors | actives 0.13% (n = 410,000) | AID 624418;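 also: loss of luciferase light is scored as toxicity; potency is read from the fitted curve at half-maximal effect; % is scaled to controls: 0 for no effect and ±100 for the full control effect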
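Here, cytotoxicity is scored as loss of luminescence. The MLSMR collection was tested on cells seeded in medium containing 10% Nu serum, with a 24 hr compound exposure preceded by 12 hours of culture.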
GLS inhibitor: glutaminase GLS (human) inhibition | GLS enzymatic activity, qHTS titration | O94925 | Potency, µM (series often up to 45.5 µM), without a hit: top-dose activity change, negative = inhibition, most hits filed as inhibitors | actives 0.21% (n = 410,000); also: potency is read from the fitted curve at half-maximal effect; % is scaled to controls: 0 for no effect and ±100 for the full control effect
Target sequence (O94925 whole entry, looked up): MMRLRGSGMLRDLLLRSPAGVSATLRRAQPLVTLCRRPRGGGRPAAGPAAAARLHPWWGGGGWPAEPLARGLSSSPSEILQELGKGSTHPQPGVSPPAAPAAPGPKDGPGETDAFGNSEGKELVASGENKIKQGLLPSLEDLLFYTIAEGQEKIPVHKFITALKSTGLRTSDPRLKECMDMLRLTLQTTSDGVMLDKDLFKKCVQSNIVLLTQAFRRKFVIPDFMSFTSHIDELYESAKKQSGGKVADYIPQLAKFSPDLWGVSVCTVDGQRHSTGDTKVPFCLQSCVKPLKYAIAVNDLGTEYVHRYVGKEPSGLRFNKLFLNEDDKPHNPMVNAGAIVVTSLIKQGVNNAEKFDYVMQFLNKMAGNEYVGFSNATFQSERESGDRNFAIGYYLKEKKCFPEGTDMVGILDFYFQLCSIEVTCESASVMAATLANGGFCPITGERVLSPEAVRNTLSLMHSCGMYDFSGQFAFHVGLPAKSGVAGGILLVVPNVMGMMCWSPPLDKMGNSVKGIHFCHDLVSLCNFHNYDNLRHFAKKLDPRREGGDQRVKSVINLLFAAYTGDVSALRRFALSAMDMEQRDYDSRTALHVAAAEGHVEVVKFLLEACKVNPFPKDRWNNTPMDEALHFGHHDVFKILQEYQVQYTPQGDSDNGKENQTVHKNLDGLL
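Enzyme dispensed in phosphate buffer (45 mM, pH 8.2, 0.02% Tween-20), compounds pinned in, then 1 mM L-glutamine solution and the glutamate oxidase–HRP–Amplex Red mix added; fluorescence read immediately and again after 30 min at room temperature.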
hERG WT inh: inhibitors of human wildtype KCNH2 potassium channel; actives 0.37% (n = 340,000); U2OS, BacMam KCNH2, thallium flux FluxOr; hits give low values; Q12809; activity change, % at 1.84 µM;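 active = maximum activity change below -70%; inconclusive = maximum activity change between -70% and -50%; inactive = maximum activity change above -50%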; also: % is scaled to controls: 0 for no effect and ±100 for the full control effect
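U2OS cells transduced with wild-type KCNH2 virus are loaded with FluxOr dye for 45 min, and thallium flux is measured in kinetic reads before and after stimulation buffer. Rate constants are normalized to DMSO controls.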
GLP-1R agonist: GLP-1 receptor (human) agonism | P43220 | Potency, µM (highest dose often 45.6 µM), without a hit: at the highest dose activation, hits mostly activators | actives 0.007% (n = 380,000) | AID 624172 | HEK293 GLP-1R CRE-luciferase, luminescence, 4-6 h; cells express a hypersensitive GLP-1R form; also: potency is read from the fitted curve at half-maximal effect; % of control where 0% means no effect
KCNH2 3.1 block: blocks the human KCNH2 3.1 channel isoform; U2OS KCNH2 3.1, thallium flux FluxOr; hits give low values; activity change, % (tested at about 1.8 µM); actives 0.95% (n = 340,000); AID 720553;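 active = maximum activity change below -70%; inconclusive = maximum activity change from -70% to -50%; inactive = maximum activity change above -50%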;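 also: thallium influx rate constant from kinetic fluorescence after stimulation buffer; % is scaled to controls: 0 for no effect and ±100 for the full control effect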
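FluxOr-based Tl+ influx in U2OS cells transduced with KCNH2 3.1 virus; rate constants normalized to DMSO controls.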
GLP-1R inv ag: GLP-1 receptor (human) inverse agonism | P43220 | actives 1.6% (n = 410,000) | AID 624417 | HEK293 GLP-1R CRE-luciferase, luminescence, 24 h; GLP-1R form is constitutively active | Potency, µM (doses to about 38.3 µM), inactives show at the highest dose activity change, negative = inhibition, hits mostly inhibitors; also: potency is read from the fitted curve at half-maximal effect; % is scaled to controls: 0 for no effect and ±100 for the full control effect; nearly all actives have a fitted effect of over 55% in size
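Readout was luciferase luminescence, measured 12 min after detection reagent at room temperature. Beforehand, GLP-1R reporter HEK293 cells had sat 12 h, then received compounds for 24 hr at 37 deg C.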
Active calls of the source: *. Unless noted, calls follow the shape of the dose curve; as a rule, active = well fitted curve in the direction sought with a large enough effect; inconclusive = small, poorly fitted or top-dose-only effect, or another doubt; inactive = no such curve, though single readings can be large; an effect the other way counts as inactive or inconclusive.

What do the screens show for `Cc1ccccc1-n1c(C)nnc1SCC(=O)NC1CCCc2ccccc21` (centres undefined)?
GLP1R cytotox: 2.3%; GLS inhibitor: 11.1%; hERG WT inh: -1.6; GLP-1R agonist: 4.5%; KCNH2 3.1 block: 0.3; GLP-1R inv ag: -7.9%

How did COCCOC(=O)C1=C(C)NC(=S)NC1c1cccs1 (centres undefined) do in these assays?
GLP1R cytotox: -4.7%; GLS inhibitor: 20.7%; hERG WT inh: 1.3; GLP-1R agonist: 4.5%; KCNH2 3.1 block: -76.3*; GLP-1R inv ag: 0.3%

Results for O=S(=O)(NCCc1csc(-c2ccc(F)cc2)n1)c1ccc(Cl)cc1 ?
GLP1R cytotox: -4.5%; GLS inhibitor: -5.8%; GLP-1R inv ag: 11.2µM*

What do the screens show for `Cc1ccc(CNC(=O)c2ccc(C)c(S(=O)(=O)N3CCCCC3)c2)cc1`?
GLP1R cytotox: -31.2%; GLS inhibitor: -4.7%; hERG WT inh: -2.7; GLP-1R agonist: 11.4%; KCNH2 3.1 block: 11.4; GLP-1R inv ag: inconclusive

How did CCCCn1c(N)c(N(CC(C)C)C(=O)COC(=O)c2ccccc2NCCO)c(=O)[nH]c1=O do in these assays?
GLP1R cytotox: 10.4%; GLS inhibitor: 3.9%; hERG WT inh: -5.6; GLP-1R agonist: -8.0%; KCNH2 3.1 block: 8.3; GLP-1R inv ag: 5.6%

Results for COc1ccc(NC(=O)c2ccccc2Cl)c(NC(=O)c2ccco2)c1 ?
GLP1R cytotox: inconclusive; GLS inhibitor: 1.9%; hERG WT inh: 12.5; GLP-1R agonist: 13.3%; KCNH2 3.1 block: -7.3; GLP-1R inv ag: -3.8%

What do the screens show for `CCOC(=O)c1ccc(S(=O)(=O)N2CCN(C3CC(=O)N(c4ccc(OC)cc4)C3=O)CC2)cc1` (centres undefined)?
GLP1R cytotox: -3.1%; GLS inhibitor: -2.4%; hERG WT inh: 1.5; GLP-1R agonist: -5.2%; KCNH2 3.1 block: 2.9; GLP-1R inv ag: -9.3%

Results for O=C(N1CCOCC1)N(Cc1cccs1)C1CCCC1 ?
GLP1R cytotox: 7.5%; GLS inhibitor: 5.0%; hERG WT inh: -17.5; GLP-1R agonist: -1.0%; KCNH2 3.1 block: -79.9*; GLP-1R inv ag: 0.5%

What do the screens show for `O=C(CSc1n[nH]c(-c2ccco2)n1)Nc1ccccc1`?
GLP1R cytotox: -5.0%; GLS inhibitor: 8.2%; hERG WT inh: -8.5; GLP-1R agonist: -12.3%; KCNH2 3.1 block: 8.4; GLP-1R inv ag: -2.1%

How did CCOC(=O)C1(CCOc2ccccc2)CCN(Cc2cc(OC)c3c(c2)OCO3)CC1 do in these assays?
GLP1R cytotox: -22.0%; GLS inhibitor: -7.1%; hERG WT inh: -31.9; GLP-1R agonist: 18.4%; KCNH2 3.1 block: -70.5*; GLP-1R inv ag: inconclusive

How did O=c1[nH]c(/C=C2\C=Nc3ccccc32)c(O)n1Cc1ccccc1F do in these assays?
GLP1R cytotox: -28.0%; GLS inhibitor: 7.94µM*; hERG WT inh: -0.2; GLP-1R agonist: 8.2%; KCNH2 3.1 block: -7.4; GLP-1R inv ag: -43.5%

Results for N#C/C(=N/Nc1ccc([N+](=O)[O-])cc1)C(=N)N1CCCCC1 ?
GLP1R cytotox: 11.2µM*; GLS inhibitor: 10.1%; hERG WT inh: -0.7; GLP-1R agonist: 5.2%; KCNH2 3.1 block: -41.8; GLP-1R inv ag: inconclusive

How did Cc1csc(NC(=O)c2ccc(N3CCCC3=O)cc2)n1 do in these assays?
GLP1R cytotox: 5.2%; GLS inhibitor: -17.8%; GLP-1R agonist: -5.5%; KCNH2 3.1 block: -7.5; GLP-1R inv ag: 2.24µM*

How did C=C1CCN([C@H](C(=O)NCc2ccc(Cl)c(Cl)c2)C(C)C)S(=O)(=O)c2ccccc21 do in these assays?
GLP1R cytotox: 0.1%; GLS inhibitor: 0.6%; hERG WT inh: 2.4; GLP-1R agonist: -7.4%; KCNH2 3.1 block: -38.6; GLP-1R inv ag: 10µM*

Results for COCCNc1nc2c(c(=O)n(Cc3ccccc3F)c(=O)n2C)n1C ?
GLP1R cytotox: 5.5%; GLS inhibitor: 15.8µM*; hERG WT inh: 5.6; GLP-1R agonist: 8.3%; KCNH2 3.1 block: 3.8; GLP-1R inv ag: -6.7%

What do the screens show for `O=C(Cc1c(F)c(F)c(F)c(F)c1F)Nc1nc(-c2ccccc2)cs1`?
GLP1R cytotox: inconclusive; GLS inhibitor: -8.8%; hERG WT inh: 3.4; GLP-1R agonist: -2.2%; KCNH2 3.1 block: 0.3; GLP-1R inv ag: 7.08µM*

What do the screens show for `O=C(NC1CCN(C(=O)Nc2cccc(Cl)c2)CC1)C1CCCCC1`?
GLP1R cytotox: 2.6%; GLS inhibitor: -11.2%; hERG WT inh: -8.6; GLP-1R agonist: 4.8%; KCNH2 3.1 block: -72.8*; GLP-1R inv ag: -11.7%

Results for Cc1cc(C)n(CC(O)Cn2c3ccccc3c3ccccc32)n1 (centres undefined) ?
GLP1R cytotox: 0.5%; GLS inhibitor: -9.3%; hERG WT inh: -6.5; GLP-1R agonist: 3.8%; KCNH2 3.1 block: -8.3; GLP-1R inv ag: 10µM*

Results for COc1ccc(CCNC(=O)c2ccc3c(c2)CCN3S(=O)(=O)c2ccccc2)cc1 ?
GLP1R cytotox: -4.1%; GLS inhibitor: 10.6%; GLP-1R inv ag: inconclusive

How did Cc1cccn2cc(-c3cccc(NC(=O)C(C)C)c3)nc12 do in these assays?
GLP1R cytotox: 0.1%; GLS inhibitor: -0.5%; GLP-1R inv ag: -2.7%

Results for S=C1NC2=C(CCC/C2=C\c2ccc(Cl)cc2)C(c2ccc(Cl)cc2)N1 (centres undefined) ?
GLP1R cytotox: -25.9%; GLS inhibitor: 90.6%; hERG WT inh: -1.7; GLP-1R agonist: -0.5%; KCNH2 3.1 block: -5.1; GLP-1R inv ag: 7.94µM*

Results for Cc1cccc(/C=C2/Sc3ccc(C(=O)NCCN4CCCC4)cc3NC2=O)c1 ?
GLP1R cytotox: inconclusive; GLS inhibitor: 1.2%; hERG WT inh: 15.9; GLP-1R agonist: 11.3%; KCNH2 3.1 block: -14.6; GLP-1R inv ag: inconclusive

What do the screens show for `O=C(NC1CCCC1)C(c1ccco1)N(C(=O)c1ccco1)c1ccccc1` (centres undefined)?
GLP1R cytotox: 7.8%; GLS inhibitor: 2.8%; hERG WT inh: 4.7; GLP-1R agonist: 8.7%; KCNH2 3.1 block: -12.6; GLP-1R inv ag: 2.1%

How did CC1CCCN(CC(=O)Nc2cc(S(=O)(=O)N3CCOCC3)ccc2N2CCCC2)C1 (centres undefined) do in these assays?
GLP1R cytotox: 3.3%; GLS inhibitor: 23.9%; hERG WT inh: -7.9; GLP-1R agonist: 10.4%; KCNH2 3.1 block: 5.0; GLP-1R inv ag: 2.2%

Results for Cc1ccc(N2CCN(S(=O)(=O)N3CCCCC3)CC2)cc1Cl ?
GLP1R cytotox: -2.5%; GLS inhibitor: 2.6%; hERG WT inh: 3.5; GLP-1R agonist: 20.0%; KCNH2 3.1 block: -4.5; GLP-1R inv ag: 24.2%

Results for COc1cccc(Nc2nnc(SCC(=O)Nc3sccc3C(N)=O)s2)c1 ?
GLP1R cytotox: -13.4%; GLS inhibitor: 11.1%; hERG WT inh: -6.3; GLP-1R agonist: -8.0%; KCNH2 3.1 block: -97.2*; GLP-1R inv ag: 33.7%

Screening data (PubChem BioAssay)
